PubChem BioAssay AID493208 (National Center for Advancing Translational Sciences (NCATS), 2011)
In all, about 44,000 compounds went through this assay and about 340 (0.77%) were called active. Not shown: some 5% with an inconclusive outcome. Calls come from the whole dose curve; as a rule, active = well fitted inhibition curve with a large enough effect; inconclusive = small, poorly fitted or top-dose-only effect; inactive = flat fitted curve, though single readings scatter. Many of the other results were omitted from the sample, so actives are more common in it than they were.

Test: Acumen qHTS Assay for Inhibitors of the mTORC1 Signaling Pathway in MEF (Tsc2-/-, p53-/-) Cells: Sytravon; note: nearly all actives have a fitted effect of over 50% in size;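 for activity change, negative = inhibition: plate controls were DMSO for no effect and rapamycin for full effect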
Conditions: phospho-rpS6 immunofluorescence/PI, 24 h; series mostly up to 38.3 µM; activity change, negative = inhibition: at the top concentration
From the text: NIH Molecular Libraries Probe Production Centers Network [MLPCN] NIH Chemical Genomics Center [NCGC] MLPCN Grant: NS059428-01 Assay Submitter (PI): Blenis, John; Hoffman, Greg; Harvard University NCGC Assay Overview: The mammalian target of rapamycin (mTOR) is an intracellular serine/threonine kinase Aberrant regulation of mTOR signaling plays a causative role in a number of human diseases, including cancer, benign tumors such as lymphangioleiomyomatosis (LAM) and Tuberous Sclerosis Complex (TSC), and metabolic diseases such as diabetes and obesity. This project aims to identify inhibitors of ribosomal protein S6 (rpS6) phosphorylation. The phosphorylation of rpS6 is a key event downstream of mTOR activation. The assay uses a phospho-specific antibody of phospho-rpS6 to detect inhibitors of mTOR activation. Mutations in the Tsc1 and Tsc2 genes are the underlying genetic lesions responsible for TSC, causing constitutive activation of the mTORC1 pathway and leading to profound effects on cell metabolism. Aberrant metabolism in cancer has recently received significant attention as a target to develop therapeutic agents in the treatment of cancer.1 As Tsc2-/- cells have lost the ability to respond to energy and growth factor deprivation, these cells are unable to properly down regulate cellular biosynthetic processes in response to metabolic stress, and are thus extremely sensitive to glucose deprivation-induced death.2 A central goal of this project is to explore the unique cell survival and metabolic properties of cells with Tsc1 or Tsc2 by screening for compounds that selectively target the Tsc2-/- MEFs by screening both Tsc2-/- and WT MEF cell lines. We hope to better understand these aspects of TSC physiology in order to exploit them for therapeutic benefit.
NCGC Acumen Assay Protocol Summary: For quantitative high throughput analysis of mTORC1 signaling, we developed a cell-based assay for immuno-fluorescence based detection of rpS6 phosphorylation on the Acumen Explorer that will be used a platform for the primary small molecule screen. Mouse embryonic fibroblasts (MEFs) are cultured in 1536-well plates using DMEM + 10% FBS. Twenty-four hrs after plating, test compounds (solubilized in DMSO) are delivered and incubated with the cells for 24 hrs at 37 degree Celsius. Following the incubation, media with compound is aspirated and the cells are fixed in 4% paraformaldehyde (PFA) containing PBS + 0.2% TX-100. Next, PFA is aspirated, cells are washed two times with PBS plus 0.2% TX-100 and the cells are blocked for 1 hr at room temperature (blocking buffer: LiCOR Blocking Buffer plus 0.2% TX-100). […] Cells are washed two times with PBS plus 0.2% TX-100, and stained with 10 uM propidium iodide (PI) for 20-25 minutes for cell number measurement (1:500 dilution of Hoescht staining is also added for IN Cell imaging). The plates are scanned on the Acumen Explorer laser scanning instrument (TTP Labtech) using the 488nm laser for simultaneous excitation of the Alexa-488 and PI. […] The normalized phospho-S6 staining is calculated as the ratio of the integrated Alexa 488 intensity divided by the integrated PI intensity for the single concentration rapamycin control (7.5 nM) and DMSO columns. […] Inhibition of the pathway is defined based on the normalized phospho-S6 intensity in rapamycin treated cells. Active cells are defined as those with a normalized phospho-S6 staining above this threshold, and each treatment is reported as the % positive cells in the well, where thresholds are defined by selecting wells with the highest and lowest signal and differentiating between the % non-active and % active populations. In addition to the pathway specific phospho-S6 endpoint, the number of PI stained cells from the Acumen is recorded as a measure of cell viability. The primary screen was performed with a MEF cell line in a defined genetic background, Tsc2-/-, p53-/- cell line stably transfected with an empty vector control (Tsc2-/- MEF).
Potency is the fitted concentration of half-maximal effect.

Compound	activity change, negative = inhibition	Potency
COc1ccc(Cl)cc1NC(=O)CSc1nc(-c2cccs2)cc(C(F)(F)F)n1	12.9% (inactive)	–
CCOc1cc(C2C(C(=O)Nc3ccc(OC)cc3)=C(C)Nc3nc(SC)nn32)ccc1O (stereo not drawn)	1.6% (inactive)	–
Cc1ccc(Cn2c(CNC(=O)Cc3cccc(C)c3)nc3cccnc32)cc1	1.57% (inactive)	–
CCOc1ccc(Nc2c(S(=O)(=O)c3ccccc3)cnc3ccccc23)cc1	-1.31% (inactive)	–
CCN(CC)c1cc(NC2CCCCC2)c2c3c(onc13)-c1ccccc1C2=O	0.307% (inactive)	–
COc1ccccc1-c1noc(CSc2nnc(-c3ccccc3)n2-c2ccc(C)c(C)c2)n1	-10.2% (inactive)	–
COC(=O)c1ccccc1NC(=O)Cn1c(=O)cc(C)c2c(C)nn(-c3cccc(Cl)c3C)c21	3.23% (inactive)	–
CCOc1ccc(-n2c(C)nc3c(cnn3-c3ccc(C)cc3)c2=O)cc1	0.221% (inactive)	–
COc1ccc(-n2c(SCC(N)=O)nc3c(oc4ccccc43)c2=O)cc1	-0.0565% (inactive)	–
COc1cc(NC(=O)Cn2nc(-c3ccc(C)c(C)c3)ccc2=O)cc(OC)c1	-5.32% (inactive)	–
CCOc1ccc(C2C(C(=O)Nc3ccc(Cl)cc3)=C(C)Nc3nc(C(F)(F)F)nn32)cc1 (stereo not drawn)	–	5.85 µM (active)
CC(=O)c1cccc(NC(=O)CSc2nc3c(c(=O)[nH]2)CCC3)c1	2.41% (inactive)	–
COc1ccc(C(=O)Nc2ccc3nc(N4CCCCC4)cc(C)c3c2)cc1OC	–	13.1 µM (active)
CCN(CCCNC(=O)c1cc2c(=O)n(CC)c3ccccc3c2s1)Cc1ccccc1	–	18.5 µM (active)
COc1ccccc1NC(=O)c1cc(S(=O)(=O)NCCc2ccccc2)ccc1F	-4.31% (inactive)	–
CCCCN(CC)CCCNC(=O)Cn1ncc2c([nH]c3ccc(C)cc32)c1=O	7% (inactive)	–
CCOc1ccccc1NC(=O)C1=C(C)Nc2ncnn2C1c1ccc(NC(C)=O)cc1 (stereo not drawn)	-2.65% (inactive)	–
CCc1ccc(NC(=O)c2cc3c(=O)n(Cc4cccnc4)ccc3nc2C)cc1	-1.59% (inactive)	–
COc1cc2nc(SCC(=O)Nc3ccccc3F)n3nc(-c4ccccc4)nc3c2cc1OC	-0.468% (inactive)	–
Cn1nnnc1SCCNCc1ccc(Cl)c(Cl)c1	-5.71% (inactive)	–
CCc1ccc(C(=O)CC2(O)C(=O)N(CCc3ccccc3)c3ccc(Br)cc32)cc1 (stereo not drawn)	-7.15% (inactive)	–
COc1cc(OC)cc(-c2nc3nc(C)c(CCC(=O)Nc4ccccc4)c(C)n3n2)c1	2.09% (inactive)	–
CCOc1cc(-c2nnc(SCC(=O)NC3CCCC3)nc2-c2ccc(OC)c(OCC)c2)ccc1OC	0.0507% (inactive)	–
CCOc1ccc(CNC(=O)c2ccc(CS(=O)c3ccccc3)o2)cc1 (stereo not drawn)	3.66% (inactive)	–

Compound	activity change, negative = inhibition	Potency
COc1ccc(C(=O)Nc2nonc2-c2ccc(OC)c(OC)c2)cc1Cl	-29.4% (inactive)	–
Cc1nn2c(=O)cc(COC(=O)c3ccccc3NC(=O)COc3ccccc3C)nc2s1	10.8% (inactive)	–
CCCCSc1ncnc2c1sc1nc(N3CCOCC3)c3c(c12)CCCC3	6.37% (inactive)	–
Cc1cccc(N2CCN(C3=C(c4ccccc4)C(=O)c4ccccc43)CC2)c1C	-29.1% (inactive)	–
COc1ccc(C)cc1NC(=O)COCc1cc(-c2cccs2)on1	7.46% (inactive)	–
COc1ccc(Cc2nc3ccc(C(=O)NCc4ccc(OC)cc4OC)cc3o2)cc1	-0.814% (inactive)	–
Cc1cccc(N2CCN(C(=O)c3ccc4c(c3)CCN4S(=O)(=O)c3ccccc3)CC2)c1C	-12.5% (inactive)	–
Cc1ccc(-c2nc(SCc3ccc(Br)cc3)n3[nH]c(=O)cc3n2)cc1	-2.33% (inactive)	–
COc1cc(OC)c(NC(=O)N2CC3CCCN3c3ccccc32)cc1Cl (stereo not drawn)	-2.08% (inactive)	–
COc1cc(Nc2nc(-c3ccc(OC)c(OC)c3)nc3ccccc23)cc(OC)c1	–	16.5 µM (active)
O=C(Cn1c(=O)n(-c2ccc(F)cc2)c(=O)c2sc3ccccc3c21)NC1CCCC1	6.67% (inactive)	–
Clc1ccc(CSc2nncn3c2cc2occc23)cc1	0.254% (inactive)	–
CCc1cccc(NC(=O)Cn2nc(CC)n3c(cc4cc(C)ccc43)c2=O)c1	-12.5% (inactive)	–
CCCCOC(=O)CSc1ncnc2sc3c(c12)CCC(C)C3 (stereo not drawn)	-0.119% (inactive)	–
CCc1ccc(CNCc2c(C(=O)O)n(Cc3ccc(F)cc3Cl)c3cc(OC)ccc23)cc1	1.29% (inactive)	–
CCCN1C(=O)C(O)(CC(=O)c2ccc(CC)cc2)c2cc(Br)ccc21 (stereo not drawn)	–	4.65 µM (active)
CCOc1ccc(CCNC(=O)Cn2nc(CC)n3c(cc4sc(CC)cc43)c2=O)cc1OCC	-8.12% (inactive)	–
CCOc1ccc(CNCc2c(C(=O)O)c(C)n(Cc3cccc(OC)c3)c2C)cc1OC	0.48% (inactive)	–
CCC(C)NC(=O)Cn1c(=O)n(-c2ccc(Cl)cc2)c(=O)c2c3c(sc21)CCCC3 (stereo not drawn)	7.38% (inactive)	–
COc1ccc(N2C(=O)CSC23C(=O)N(Cc2cccc(F)c2)c2ccccc23)cc1Cl (stereo not drawn)	-3.26% (inactive)	–
COc1ccc(CNC(=O)c2cc3cccc(OC)c3oc2=O)cc1	-8.78% (inactive)	–
CCOc1ccccc1C(=O)NCC(c1ccc(N(C)C)cc1)N1CCCC1 (stereo not drawn)	0% (inactive)	–
CC1CCCCN1CCCNC(=O)Cn1ncc2c([nH]c3ccccc32)c1=O (stereo not drawn)	-1.23% (inactive)	–
COc1ccc2c(Sc3ccc(C)cc3)c(C(=O)NC(C)c3ccccc3)[nH]c2c1 (stereo not drawn)	-13.1% (inactive)	–
